# Results: PMC8384837, “Expanding the binding specificity for RNA recognition by a PUF domain”
# Where a chain is given by its changes, count along the chain named.
# Assays:
# Test in all cases: yeast three-hybrid, YBZ-1, SC-Leu-His + 0.5 mM 3-AT, 4 days
# Conditions in all cases: tags: N-Gal4 AD-HA kept; label: inside an RPR1-promoter hybrid RNA with tandem MS2 sites; ssRNA
# PUM1 PUF domain R8-KHQ = PUM1 PUF domain R8-KHQ (Homo sapiens, UniProt Q14671 828-1176, N1122K;Y1123H)
# Procedure, shortened: (§1)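 Each repeat of the Pumilio-1 PUF domain was randomized at its three base-contacting residues, and these libraries were co-expressed from a centromeric plasmid with matching RNA elements in strain YBZ-1. After four days on SC-Leu (input) or SC-Leu-His + 0.5 mM 3-AT (selection), the repeat regions were PCR-amplified and Illumina-sequenced. The interaction score compares variant frequency between input and selection as a log change, computed in log2 with a pseudocount of 1 for absent variants.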
# PUM1 PUF domain R4-QPG = PUM1 PUF domain R4-QPG (Homo sapiens, UniProt Q14671 828-1176, N971Q;H972P;Q975G)
# Sequence of PUM1 PUF domain R4-QPG (Q14671 828-1176 N971Q/H972P/Q975G): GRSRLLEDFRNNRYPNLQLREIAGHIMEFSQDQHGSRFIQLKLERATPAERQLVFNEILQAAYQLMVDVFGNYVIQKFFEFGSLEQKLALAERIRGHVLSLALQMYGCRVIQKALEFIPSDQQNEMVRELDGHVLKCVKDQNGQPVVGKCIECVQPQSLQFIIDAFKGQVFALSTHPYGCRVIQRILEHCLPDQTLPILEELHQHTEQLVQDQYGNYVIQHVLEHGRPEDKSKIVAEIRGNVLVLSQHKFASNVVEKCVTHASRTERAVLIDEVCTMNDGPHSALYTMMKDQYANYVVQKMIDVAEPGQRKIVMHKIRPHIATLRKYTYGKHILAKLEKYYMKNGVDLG
# Procedure, shortened: as §1
# PUM1 PUF domain R1-KRA = PUM1 PUF domain R1-KRA (Homo sapiens, UniProt Q14671 828-1176, S863K;Q867A)
# Procedure, shortened: as §1
# PUM1 PUF domain R5-TFY = PUM1 PUF domain R5-TFY (Homo sapiens, UniProt Q14671 828-1176, C1007T;R1008F;Q1011Y)
# Procedure, shortened: as §1
# PUM1 PUF domain R6-IYE = biological target: T1, PUM1 PUF domain R6-IYE (Homo sapiens, UniProt Q14671 828-1176, N1043I;Q1047E)
# T1 sequence: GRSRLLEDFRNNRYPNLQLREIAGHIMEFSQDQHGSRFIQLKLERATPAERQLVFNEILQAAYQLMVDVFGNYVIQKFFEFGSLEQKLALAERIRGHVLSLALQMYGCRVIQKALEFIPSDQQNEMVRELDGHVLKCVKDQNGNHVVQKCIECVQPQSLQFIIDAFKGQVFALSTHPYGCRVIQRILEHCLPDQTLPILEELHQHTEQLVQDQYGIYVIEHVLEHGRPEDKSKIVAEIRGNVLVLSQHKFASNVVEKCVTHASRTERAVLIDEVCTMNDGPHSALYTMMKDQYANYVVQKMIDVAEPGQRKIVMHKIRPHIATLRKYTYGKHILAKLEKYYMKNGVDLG
# Procedure, shortened: as §1
# PUM1 PUF domain R6-LYL = biological target: T2, PUM1 PUF domain R6-LYL (Homo sapiens, UniProt Q14671 828-1176, N1043L;Q1047L)
# T2 sequence: T1 sequence with I216L, E220L
# Procedure, shortened: as §1
# PUM1 PUF domain R4-SRN = PUM1 PUF domain R4-SRN (Homo sapiens, UniProt Q14671 828-1176, N971S;H972R;Q975N)
# Procedure, shortened: as §1
# PUM1 PUF domain R3-DYS = PUM1 PUF domain R3-DYS (Homo sapiens, UniProt Q14671 828-1176, C935D;R936Y;Q939S)
# Sequence of PUM1 PUF domain R3-DYS (Q14671 828-1176 C935D/R936Y/Q939S): as the sequence (Q14671 828-1176 N971Q/H972P/Q975G) above, with C108D, R109Y, Q112S, Q144N, P145H, G148Q counted along it
# Procedure, shortened: as §1
# PUM1 PUF domain R5-RQT = PUM1 PUF domain R5-RQT (Homo sapiens, UniProt Q14671 828-1176, C1007R;R1008Q;Q1011T)
# Sequence of PUM1 PUF domain R5-RQT (Q14671 828-1176 C1007R/R1008Q/Q1011T): as the sequence (Q14671 828-1176 N971Q/H972P/Q975G) above, with Q144N, P145H, G148Q, C180R, R181Q, Q184T counted along it
# Procedure, shortened: as §1
# PUM1 PUF domain R5-DWY = PUM1 PUF domain R5-DWY (Homo sapiens, UniProt Q14671 828-1176, C1007D;R1008W;Q1011Y)
# Sequence of PUM1 PUF domain R5-DWY (Q14671 828-1176 C1007D/R1008W/Q1011Y): as the sequence (Q14671 828-1176 N971Q/H972P/Q975G) above, with Q144N, P145H, G148Q, C180D, R181W, Q184Y counted along it
# Procedure, shortened: as §1
# PUM1 PUF domain R5-PFG = PUM1 PUF domain R5-PFG (Homo sapiens, UniProt Q14671 828-1176, C1007P;R1008F;Q1011G)
# Sequence of PUM1 PUF domain R5-PFG (Q14671 828-1176 C1007P/R1008F/Q1011G): as the sequence (Q14671 828-1176 N971Q/H972P/Q975G) above, with Q144N, P145H, G148Q, C180P, R181F, Q184G counted along it
# Procedure, shortened: as §1
# PUM1 PUF domain R7-GCD = PUM1 PUF domain R7-GCD (Homo sapiens, UniProt Q14671 828-1176, S1079G;N1080C;E1083D)
# Procedure, shortened: as §1
# PUM1 PUF domain R5-RQQ = PUM1 PUF domain R5-RQQ (Homo sapiens, UniProt Q14671 828-1176, C1007R;R1008Q)
# Procedure, shortened: as §1
# PUM1 PUF domain R3-LRE = PUM1 PUF domain R3-LRE (Homo sapiens, UniProt Q14671 828-1176, C935L;Q939E)
# Procedure, shortened: as §1
# PUM1 PUF domain R6-EWK = biological target: T3, PUM1 PUF domain R6-EWK (Homo sapiens, UniProt Q14671 828-1176, N1043E;Y1044W;Q1047K)
# T3 sequence: T1 sequence with I216E, Y217W, E220K
# Procedure, shortened: as §1
# PUM1 PUF domain R4-IML = PUM1 PUF domain R4-IML (Homo sapiens, UniProt Q14671 828-1176, N971I;H972M;Q975L)
# Sequence of PUM1 PUF domain R4-IML (Q14671 828-1176 N971I/H972M/Q975L): as the sequence (Q14671 828-1176 N971Q/H972P/Q975G) above, with Q144I, P145M, G148L counted along it
# Procedure, shortened: as §1
# PUM1 PUF domain R5-DRR = PUM1 PUF domain R5-DRR (Homo sapiens, UniProt Q14671 828-1176, C1007D;Q1011R)
# Procedure, shortened: as §1
# PUM1 PUF domain R5-RGV = PUM1 PUF domain R5-RGV (Homo sapiens, UniProt Q14671 828-1176, C1007R;R1008G;Q1011V)
# Sequence of PUM1 PUF domain R5-RGV (Q14671 828-1176 C1007R/R1008G/Q1011V): as the sequence (Q14671 828-1176 N971Q/H972P/Q975G) above, with Q144N, P145H, G148Q, C180R, R181G, Q184V counted along it
# Procedure, shortened: as §1
# PUM1 PUF domain R5-KSD = PUM1 PUF domain R5-KSD (Homo sapiens, UniProt Q14671 828-1176, C1007K;R1008S;Q1011D)
# Sequence of PUM1 PUF domain R5-KSD (Q14671 828-1176 C1007K/R1008S/Q1011D): as the sequence (Q14671 828-1176 N971Q/H972P/Q975G) above, with Q144N, P145H, G148Q, C180K, R181S, Q184D counted along it
# Procedure, shortened: as §1
# PUM1 PUF domain R5-KLI = PUM1 PUF domain R5-KLI (Homo sapiens, UniProt Q14671 828-1176, C1007K;R1008L;Q1011I)
# Sequence of PUM1 PUF domain R5-KLI (Q14671 828-1176 C1007K/R1008L/Q1011I): as the sequence (Q14671 828-1176 N971Q/H972P/Q975G) above, with Q144N, P145H, G148Q, C180K, R181L, Q184I counted along it
# Procedure, shortened: as §1
# Sequence of PUM1 PUF domain R8-KHQ (Q14671 828-1176 N1122K/Y1123H): as the sequence (Q14671 828-1176 N971Q/H972P/Q975G) above, with Q144N, P145H, G148Q, N295K, Y296H counted along it
sequence,measurement,setting,value
GGCUAGAACUAGUGGAUCCCCCGGCGCCCGGCGGCUCGAGCCCGGGUAAGCGUAAAUAGUCUGCAUGCCGCCGGGCGCCAUGCCUGCAGGUCGACUCUAGAAAACAUG,binding signal,PUM1 PUF domain R8-KHQ,4.7 log2 enrichment (interaction score)
GGCUAGAACUAGUGGAUCCCCCGGCGCCCGGCGGCUCGAGCCCGGGUAAGUGUACAUAGUCUGCAUGCCGCCGGGCGCCAUGCCUGCAGGUCGACUCUAGAAAACAUG,binding signal,PUM1 PUF domain R4-QPG,3.33 log2 enrichment (interaction score)
GGCUAGAACUAGUGGAUCCCCCGGCGCCCGGCGGCUCGAGCCCGGGUAAGUGUAAAUCGUCUGCAUGCCGCCGGGCGCCAUGCCUGCAGGUCGACUCUAGAAAACAUG,binding signal,PUM1 PUF domain R1-KRA,5.03 log2 enrichment (interaction score)
GGCUAGAACUAGUGGAUCCCCCGGCGCCCGGCGGCUCGAGCCCGGGUAAGUGUAAAUAGUCUGCAUGCCGCCGGGCGCCAUGCCUGCAGGUCGACUCUAGAAAACAUG,binding signal,PUM1 PUF domain R5-TFY,2.23 log2 enrichment (interaction score)
same,binding signal,PUM1 PUF domain R6-IYE,2.5 log2 enrichment (interaction score)
same,binding signal,PUM1 PUF domain R6-LYL,2.24 log2 enrichment (interaction score)
same,binding signal,PUM1 PUF domain R4-SRN,3.38 log2 enrichment (interaction score)
same,binding signal,PUM1 PUF domain R3-DYS,4.59 log2 enrichment (interaction score)
same,binding signal,PUM1 PUF domain R5-RQT,1.57 log2 enrichment (interaction score)
same,binding signal,PUM1 PUF domain R4-QPG,2.21 log2 enrichment (interaction score)
same,binding signal,PUM1 PUF domain R5-DWY,6.99 log2 enrichment (interaction score)
same,binding signal,PUM1 PUF domain R5-PFG,6.32 log2 enrichment (interaction score)
GGCUAGAACUAGUGGAUCCCCCGGCGCCCGGCGGCUCGAGCCCGGGUAAGUUUAAAUAGUCUGCAUGCCGCCGGGCGCCAUGCCUGCAGGUCGACUCUAGAAAACAUG,binding signal,PUM1 PUF domain R7-GCD,3.51 log2 enrichment (interaction score)
GGCUAGAACUAGUGGAUCCCCCGGCGCCCGGCGGCUCGAGCCCGGGUAAGUGUGAAUAGUCUGCAUGCCGCCGGGCGCCAUGCCUGCAGGUCGACUCUAGAAAACAUG,binding signal,PUM1 PUF domain R5-RQQ,1.47 log2 enrichment (interaction score)
same,binding signal,PUM1 PUF domain R5-DWY,2.39 log2 enrichment (interaction score)
GGCUAGAACUAGUGGAUCCCCCGGCGCCCGGCGGCUCGAGCCCGGGUAAGUGUAAGUAGUCUGCAUGCCGCCGGGCGCCAUGCCUGCAGGUCGACUCUAGAAAACAUG,binding signal,PUM1 PUF domain R3-LRE,3.1 log2 enrichment (interaction score)
GGCUAGAACUAGUGGAUCCCCCGGCGCCCGGCGGCUCGAGCCCGGGUAAGUGAAAAUAGUCUGCAUGCCGCCGGGCGCCAUGCCUGCAGGUCGACUCUAGAAAACAUG,binding signal,PUM1 PUF domain R6-LYL,3.54 log2 enrichment (interaction score)
GGCUAGAACUAGUGGAUCCCCCGGCGCCCGGCGGCUCGAGCCCGGGUAAGUGUAUAUAGUCUGCAUGCCGCCGGGCGCCAUGCCUGCAGGUCGACUCUAGAAAACAUG,binding signal,PUM1 PUF domain R4-SRN,0.7 log2 enrichment (interaction score)
same,binding signal,PUM1 PUF domain R4-QPG,5.06 log2 enrichment (interaction score)
GGCUAGAACUAGUGGAUCCCCCGGCGCCCGGCGGCUCGAGCCCGGGUAAGUGGAAAUAGUCUGCAUGCCGCCGGGCGCCAUGCCUGCAGGUCGACUCUAGAAAACAUG,binding signal,PUM1 PUF domain R6-EWK,2.84 log2 enrichment (interaction score)
GGCUAGAACUAGUGGAUCCCCCGGCGCCCGGCGGCUCGAGCCCGGGUAAGUGUAGAUAGUCUGCAUGCCGCCGGGCGCCAUGCCUGCAGGUCGACUCUAGAAAACAUG,binding signal,PUM1 PUF domain R4-IML,3.09 log2 enrichment (interaction score)
GGCUAGAACUAGUGGAUCCCCCGGCGCCCGGCGGCUCGAGCCCGGGUAAGUGUUAAUAGUCUGCAUGCCGCCGGGCGCCAUGCCUGCAGGUCGACUCUAGAAAACAUG,binding signal,PUM1 PUF domain R5-RQQ,5.69 log2 enrichment (interaction score)
same,binding signal,PUM1 PUF domain R5-DRR,2.64 log2 enrichment (interaction score)
same,binding signal,PUM1 PUF domain R5-RGV,0.34 log2 enrichment (interaction score)
same,binding signal,PUM1 PUF domain R5-KSD,1.41 log2 enrichment (interaction score)
GGCUAGAACUAGUGGAUCCCCCGGCGCCCGGCGGCUCGAGCCCGGGUAAGUGUCAAUAGUCUGCAUGCCGCCGGGCGCCAUGCCUGCAGGUCGACUCUAGAAAACAUG,binding signal,PUM1 PUF domain R5-RQQ,5.36 log2 enrichment (interaction score)
same,binding signal,PUM1 PUF domain R5-DRR,3.48 log2 enrichment (interaction score)
same,binding signal,PUM1 PUF domain R5-RGV,2.55 log2 enrichment (interaction score)
same,binding signal,PUM1 PUF domain R5-RQT,4.99 log2 enrichment (interaction score)
same,binding signal,PUM1 PUF domain R5-KLI,2.75 log2 enrichment (interaction score)
same,binding signal,PUM1 PUF domain R5-KSD,2.5 log2 enrichment (interaction score)
same,binding signal,PUM1 PUF domain R5-DWY,1.16 log2 enrichment (interaction score)
